# Experimental data from PubChem BioAssay (NCI).
# This is part of a sample that, as a whole, favours compounds with a hit. Of some 79,000 tested, about 15% had one in any assay. Activity calls are given as the source filed them. Rule as the data show it: active = growth inhibition above about 70%; inactive = the rest. *1 amine or outer side, *2 acyl side, *3 side chain or, on linkers, in order; H or OH if unused. Where a SMILES comes first, the peptide text is derived from it. The star is where a group is joined. Trt = c1ccc(C(c2ccccc2)(c2ccccc2)*)cc1; γGlu = O=C(O)[CH](CCC(=O)[*:2])N[*:1]; Cbz = O=C(OCc1ccccc1)*; Bz = O=C(c1ccccc1)*; NHOH = ON*
# Test: NCI Yeast Anticancer Drug Screen. Data for the sgs1 mgt1 strain (AID 161);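 also: 0% = growth of cultures given vehicle only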
# Conditions: S. cerevisiae sgs1 mgt1 strain, at 50.0 µM, stronger effect = higher value
# Summary of the method: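 Inhibition of yeast growth, normalised to vehicle-treated controls, is reported for a strain bearing genetic alterations in DNA damage repair.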
row,SMILES,growth inhibition
1,NCCSCCN,-4.65% (inactive)
2,NC(CCC(=O)NC(CCC(=O)NO)C(=O)NCC(=O)O)C(=O)O (stereo not given) (γGlu-Glu(NHOH)-Gly-OH; configuration not given here),-11.6% (inactive)
3,O=c1ccn2n1Cc1ccccc1C2,-17.9% (inactive)
4,Cn1c(C=O)cc2c(Cl)nccc21,-11.8% (inactive)
5,CC(=O)Nc1ccc[n+](CC(=O)c2ccc(F)cc2)c1,4.35% (inactive)
6,CCOC(=O)C1C=CC(C)N(C(=O)OCC)N1C(=O)OCC (stereo not given),7.5% (inactive)
7,Nc1nc(-c2ccco2)cc(-c2ccc(CO)o2)n1,-10.2% (inactive)
8,O=C1NC(Cc2cccc(I)c2)C(=O)N1c1ccccc1 (stereo not given),31.9% (inactive)
9,CCOC(=O)C(=O)C1C(=O)Nc2ccccc21 (stereo not given),-6.35% (inactive)
10,CN(C)C1Cc2ccccc2C1OC(=O)c1ccccc1 (stereo not given),11% (inactive)
11,O=S(=O)(c1ccc(Br)cc1)S(=O)(=O)c1ccc(Br)cc1,-23.1% (inactive)
12,CCc1cc2c(cc1C(=O)/C=C\c1cccc3ccccc13)C(C)(C)CCC2(C)C,8.15% (inactive)
13,CC(=O)/C=C1/NC(C(=O)c2ccccc2)=CNC1c1ccccc1 (stereo not given),20.6% (inactive)
14,CCOC(=O)CCC(NC(=O)c1ccc(NC)c([N+](=O)[O-])c1)C(=O)OCC (stereo not given),11.4% (inactive)
15,Cc1ccc(S(=O)(=O)OCCOCCOc2ccc(C(C)(C)CC(C)(C)C)cc2)cc1,34% (inactive)
16,ONC1=Nc2ccccc2C(=S)N2CSCC12 (stereo not given),-26.4% (inactive)
17,CCCCN(C(C)=O)c1ccccc1,4.2% (inactive)
18,O=C1OC(c2cccc(Cl)c2)=N/C1=C\c1ccc(Cl)cc1,16.6% (inactive)
19,CC(=O)N1CCC(=O)/C(=C/c2ccccc2)C1,32% (inactive)
20,Cc1cccc(NN)c1,7.45% (inactive)

row,SMILES,growth inhibition
1,CCCCCCCC/C=C/CCCCCC1CCCC(C)N1 (stereo not given),2.3% (inactive)
2,Nc1ncnc2c1cnn2Cc1ccccc1,4.65% (inactive)
3,C/C(=N/NS(=O)(=O)c1ccc(N)cc1)c1ccccc1,1.45% (inactive)
4,COc1cc([N+](=O)[O-])ccc1NC(=O)Nc1ccc(Cl)cc1[N+](=O)[O-],24.6% (inactive)
5,CCOC(=O)Oc1ccc(C(=O)Oc2cc(Cl)c(Cl)cc2Cl)cc1OC,3.25% (inactive)
6,Cc1ccccc1C(=O)NNC(=O)c1cccc2ccccc12,7.9% (inactive)
7,Cc1cc(S(=O)(=O)Nc2nc3ccccc3[nH]2)c(S)cc1Cl,23.9% (inactive)
8,O=C1NCC/C1=C\c1ccc(Cl)c(Cl)c1,-10.3% (inactive)
9,CCCCc1ccc(Nc2nc(SC)c3[nH]cnc3n2)cc1,28.9% (inactive)
10,CC(=O)Nc1cc2c(s1)CCC1CC(=O)NN=C21 (stereo not given),-31.8% (inactive)
11,CC(=O)c1ccc2c(ccc3ccccc32)c1O,-3.65% (inactive)
12,CC(C)c1nnc(NC(=O)CSC(=S)N2CCOCC2)s1,-5.95% (inactive)
13,COC(=O)C(CSC(=O)c1ccccc1)NC(=O)CNC(=O)CNC(=O)C(CCCCNC(=O)OCc1ccccc1)NC(=O)CNC(=O)C(CSC(c1ccccc1)(c1ccccc1)c1ccccc1)NC(=O)OCc1ccccc1 (stereo not given) (Cbz-C(Trt)GK(Cbz)GGC(Bz)-OMe; configuration not given here),25.8% (inactive)
14,CC1=CC2=C(OCO1)C(=O)c1ccccc1C2=O,-21.6% (inactive)
15,C=C1CCC2(C)CCC3(C)C(CCC4C5(C)CCC(OC(C)=O)C(C)(C)C5CCC43C)C2C1C (stereo not given),4.6% (inactive)
16,CNCc1ccccc1,-21% (inactive)
17,NC(=S)N/N=C(\Cc1nc2ccc(Cl)cc2[nH]c1=O)C(=O)Nc1ccc(Cl)cc1,-23.9% (inactive)
18,O=C(OCC(OC(=O)c1ccccc1)C(OC(=O)c1ccccc1)C(OC(=O)c1ccccc1)C(COC(=O)c1ccccc1)OC(=O)c1ccccc1)c1ccccc1 (stereo not given),10.7% (inactive)
19,COC(=O)C1CC(c2ccc(Cl)cc2)=NO1 (stereo not given),8.5% (inactive)
20,CCN(CC)C1=CC(=O)C(N(CC)CC)=CC1=O,-7% (inactive)

# Test: NCI Yeast Anticancer Drug Screen. Data for the cln2 rad14 strain (AID 165);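 also: 0% = growth equal to vehicle treated cultures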
# Conditions: S. cerevisiae cln2 rad14 strain, at 50.0 µM, stronger effect = higher value
# Summary of the method: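 cln2 rad14 yeast strain; compound exposure; growth inhibition read vs vehicle controls.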
row,SMILES,growth inhibition
1,NCCSCCN,-0.3% (inactive)
2,NC(CCC(=O)NC(CCC(=O)NO)C(=O)NCC(=O)O)C(=O)O (stereo not given) (γGlu-Glu(NHOH)-Gly-OH; configuration not given here),2.05% (inactive)
3,O=c1ccn2n1Cc1ccccc1C2,13.3% (inactive)
4,Cn1c(C=O)cc2c(Cl)nccc21,-54.9% (inactive)
5,CC(=O)Nc1ccc[n+](CC(=O)c2ccc(F)cc2)c1,-42.6% (inactive)
6,CCOC(=O)C1C=CC(C)N(C(=O)OCC)N1C(=O)OCC (stereo not given),-2.3% (inactive)
7,Nc1nc(-c2ccco2)cc(-c2ccc(CO)o2)n1,8.25% (inactive)
8,O=C1NC(Cc2cccc(I)c2)C(=O)N1c1ccccc1 (stereo not given),28.8% (inactive)
9,CCOC(=O)C(=O)C1C(=O)Nc2ccccc21 (stereo not given),-2.5% (inactive)
10,CN(C)C1Cc2ccccc2C1OC(=O)c1ccccc1 (stereo not given),22.1% (inactive)
11,O=S(=O)(c1ccc(Br)cc1)S(=O)(=O)c1ccc(Br)cc1,-13.9% (inactive)
12,CCc1cc2c(cc1C(=O)/C=C\c1cccc3ccccc13)C(C)(C)CCC2(C)C,-20.1% (inactive)
13,CC(=O)/C=C1/NC(C(=O)c2ccccc2)=CNC1c1ccccc1 (stereo not given),-14.5% (inactive)
14,CCOC(=O)CCC(NC(=O)c1ccc(NC)c([N+](=O)[O-])c1)C(=O)OCC (stereo not given),18.8% (inactive)
15,Cc1ccc(S(=O)(=O)OCCOCCOc2ccc(C(C)(C)CC(C)(C)C)cc2)cc1,4.3% (inactive)
16,ONC1=Nc2ccccc2C(=S)N2CSCC12 (stereo not given),-19.6% (inactive)
17,CCCCN(C(C)=O)c1ccccc1,-6.15% (inactive)
18,O=C1OC(c2cccc(Cl)c2)=N/C1=C\c1ccc(Cl)cc1,11.2% (inactive)
19,CC(=O)N1CCC(=O)/C(=C/c2ccccc2)C1,15.9% (inactive)
20,Cc1cccc(NN)c1,30% (inactive)

row,SMILES,growth inhibition
1,CCCCCCCC/C=C/CCCCCC1CCCC(C)N1 (stereo not given),3.65% (inactive)
2,Nc1ncnc2c1cnn2Cc1ccccc1,-3.75% (inactive)
3,C/C(=N/NS(=O)(=O)c1ccc(N)cc1)c1ccccc1,15.6% (inactive)
4,COc1cc([N+](=O)[O-])ccc1NC(=O)Nc1ccc(Cl)cc1[N+](=O)[O-],-12.6% (inactive)
5,CCOC(=O)Oc1ccc(C(=O)Oc2cc(Cl)c(Cl)cc2Cl)cc1OC,18% (inactive)
6,Cc1ccccc1C(=O)NNC(=O)c1cccc2ccccc12,3.65% (inactive)
7,Cc1cc(S(=O)(=O)Nc2nc3ccccc3[nH]2)c(S)cc1Cl,23.4% (inactive)
8,O=C1NCC/C1=C\c1ccc(Cl)c(Cl)c1,-17.6% (inactive)
9,CCCCc1ccc(Nc2nc(SC)c3[nH]cnc3n2)cc1,16.1% (inactive)
10,CC(=O)Nc1cc2c(s1)CCC1CC(=O)NN=C21 (stereo not given),1.9% (inactive)
11,CC(=O)c1ccc2c(ccc3ccccc32)c1O,-8.8% (inactive)
12,CC(C)c1nnc(NC(=O)CSC(=S)N2CCOCC2)s1,-51.9% (inactive)
13,COC(=O)C(CSC(=O)c1ccccc1)NC(=O)CNC(=O)CNC(=O)C(CCCCNC(=O)OCc1ccccc1)NC(=O)CNC(=O)C(CSC(c1ccccc1)(c1ccccc1)c1ccccc1)NC(=O)OCc1ccccc1 (stereo not given) (Cbz-C(Trt)GK(Cbz)GGC(Bz)-OMe; configuration not given here),-6% (inactive)
14,CC1=CC2=C(OCO1)C(=O)c1ccccc1C2=O,-17.1% (inactive)
15,C=C1CCC2(C)CCC3(C)C(CCC4C5(C)CCC(OC(C)=O)C(C)(C)C5CCC43C)C2C1C (stereo not given),1.45% (inactive)
16,CNCc1ccccc1,-23% (inactive)
17,NC(=S)N/N=C(\Cc1nc2ccc(Cl)cc2[nH]c1=O)C(=O)Nc1ccc(Cl)cc1,-10.2% (inactive)
18,O=C(OCC(OC(=O)c1ccccc1)C(OC(=O)c1ccccc1)C(OC(=O)c1ccccc1)C(COC(=O)c1ccccc1)OC(=O)c1ccccc1)c1ccccc1 (stereo not given),5.55% (inactive)
19,COC(=O)C1CC(c2ccc(Cl)cc2)=NO1 (stereo not given),5.3% (inactive)
20,CCN(CC)C1=CC(=O)C(N(CC)CC)=CC1=O,-4.5% (inactive)
